The target of assay [1] is Albumin (Bos taurus) (UniProt P02769). Kind of assay: bovine serum albumin binders on microarray, profiling panel, artefact control for SMM control protein annotation, biochemical, small-molecule microarray, Alexa647 label, 635/667 nm fluorescence (AID 1118).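 Note: score merges 667 nm emission intensity and signal-to-noise per printed compound spot.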 To be noted: BSA-A647 binding, fluorescence 635 nm, higher = more signal.
The nature of assay [2]: small-molecule microarray binders of probe aXIP, primary screen, biochemical, NeuroSMM set, 635/667 nm fluorescence (AID 1119).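 Note: probe is the protein aXip251-270 applied at 1 µg/mL to compound-printed slides; binding of probe to printed compounds measured as 667 nm fluorescence plus signal to noise.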 To be noted: higher = more signal, called active from +8 up or from −8 down.
Assay [3] is described as follows: small-molecule binders of probe aNOTCH3, primary screen, biochemical, small-molecule microarray, 635/667 nm fluorescence (AID 1120).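 Note: probe is a biotin-tagged antibody raised against NOTCH3 rather than NOTCH3 protein; score merges spot fluorescence near 667 nm with spot signal to noise.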 The following applies: higher = more signal.
Assay [4] can be described thus: small-molecule binders of probe aNOTCH2, primary screen, biochemical, small-molecule microarray, 635/667 nm fluorescence (AID 1121).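 Note: score merges feature fluorescence read at 667 nm with its signal to noise.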 The following applies: higher = more signal.
Assay [5] concerns the target Carbonic anhydrase 2 (Homo sapiens) (UniProt P00918). Kind of assay: CAII small-molecule binders, profiling panel, biochemical, small-molecule microarray, Alexa647-labelled CAII (AID 1122). To be noted: CAII-A647 binding fluorescence, higher = more signal.
Assay [6] can be described thus: COS7 lysate on small-molecule microarray, probe aHis, 635 nm (AID 1123).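 Note: z-score combines 667nm fluorescence intensity with signal-to-noise per printed compound spot.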 The following applies: COS7 cell lysate, fluorescence, higher = more signal.
Assay [7] in a line: compound binding in COS7 lysate, probe aLAP1, primary screen, cell lysate, small-molecule microarray (AID 1124).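 Note: lysate comes from COS7 cells expressing LAP1 and is applied at 0.3 µg/mL; score merges spot fluorescence near 667 nm with signal-to-noise over triplicate slides.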 To be noted: probe aLAP1, fluorescence, higher = more signal.
Assay [8] relates to Sam68 (KHDRBS1). Put plainly: Sam68 small-molecule binders, primary screen, biochemical, small-molecule microarray, 635 nm fluorescence (AID 1125).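 Note: score merges 667 nm channel intensity with signal to noise over triplicate slides.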 The following applies: small-molecule microarray binding, higher = more signal.
The test system of assay [9] is Chordin-like protein 2 (CHRDL2). Kind of assay: CHRDL2 small-molecule binders, primary screen, biochemical, small-molecule microarray, 635 nm fluorescence (AID 1126).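 Note: printed compound slides probed with Chrdl2 protein at 4 µg/mL for 1 h at 4 C; score merges 667 nm emission intensity with signal to noise over three replicate slides.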 The following applies: small-molecule microarray binding, fluorescence 635 nm; higher = more signal.
Assay [10] deals with Concanavalin-A (Canavalia ensiformis) (UniProt P02866). Put plainly: ConA small-molecule binders, primary screen, artefact control for SMM control protein annotation, biochemical, small-molecule microarray, Alexa647 label, 635 nm (AID 1127).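 Note: z combines 667 nm emission intensity with signal-to-noise across three replicate slides.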 To be noted: ConA-A647 binding fluorescence, higher = more signal.
A short description of assay [11]: anti-His antibody binders, primary screen, artefact control for SMM control protein annotation, biochemical, small-molecule microarray, 635 nm fluorescence (AID 1128).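 Note: score merges feature fluorescence with signal-to-noise for each printed compound spot.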 To be noted: anti-His Alexa647 antibody binding, higher = more signal.
Assay [12] has as its system Human papillomavirus type 1a E7 protein (residues 1-88). Put plainly: HPV1a E7 small-molecule binders, primary screen, biochemical, small-molecule microarray, residues 1-88, 635 nm (AID 1129). The following applies: small-molecule microarray binding, fluorescence 635 nm; higher = more signal.
In assay [13] the target is Focal adhesion kinase 1 (Homo sapiens) (UniProt Q05397). Kind of assay: small-molecule microarray binders of FAK, primary screen, biochemical, 635/667 nm fluorescence, BSA, DTT (AID 1130).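 Note: composite of spot emission at 667 nm and signal to noise over triplicate slides.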 The following applies: PTK2 binding, 635 nm fluorescence, higher = more signal.
Assay [14] concerns Fibrinogen (Alexa647-labelled). Put plainly: fibrinogen binders on compound microarrays, profiling panel, artefact control for SMM control-protein annotation, biochemical, small-molecule microarray, 635/667 nm fluorescence (AID 1131).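 Note: z-score merges 667 nm fluorescence with per-spot signal-to-noise over triplicate slides.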 The following applies: fibrinogen-A647 binding fluorescence, higher = more signal.
Assay [15] addresses Follistatin (Homo sapiens) (UniProt P19883). Kind of assay: follistatin binders on small-molecule microarrays, primary screen, biochemical, small-molecule microarray, 635/667 nm fluorescence (AID 1132). The following applies: FST binding, 635 nm fluorescence, higher = more signal.
For assay [16], the target named is Fibroblast growth factor 2 (Homo sapiens) (UniProt P09038). Kind of assay: FGF2 binders on small-molecule microarrays, primary screen, biochemical, small-molecule microarray, 635/667 nm fluorescence (AID 1133). To be noted: small-molecule microarray binding, FGF2, fluorescence 635/667; higher = more signal.
The nature of assay [17]: mitochondrial membrane potential change in A549 cells, profiling panel, cell-based, JC-1 fluorescence, basal, 24 h, 100 nL (AID 1138).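 Note: A549 lung adenocarcinoma cells under basal conditions with no added stimulus; test concentration not given here.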 The following applies: higher = more signal.
In assay [18] the test system is Lefty1. Put plainly: Lefty1 binders on small-molecule microarrays, primary screen, biochemical, small-molecule microarray, 635/667 nm fluorescence (AID 1139). The following applies: small-molecule microarray binding, fluorescence 635/667; higher = more signal.
The test system of assay [19] is wheat germ agglutinin (Triticum aestivum), Alexa647-labelled. Put plainly: wheat germ agglutinin binders on compound microarrays, profiling panel, artefact control for SMM control-protein annotation, biochemical, small-molecule microarray, 635/667 nm fluorescence (AID 1140).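 Note: score merges 667 nm feature emission with signal to noise over triplicate slides.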 To be noted: WGA-A647 binding, 635 nm fluorescence, higher = more signal.
Assay [20] concerns the target Luciferin 4-monooxygenase (Photinus pyralis) (UniProt P08659). Kind of assay: firefly luciferase enzyme inhibitors, primary screen, biochemical, luminescence, purified enzyme, 2006 set (AID 1141).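 Note: cell-free assay with purified firefly luciferase at 100 ng per well in PBS; test concentration not given here.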 The following applies: SteadyGlo luminescence, 30 min, higher = more signal, called active from +8 up or from −8 down.

Activity calls are given as the source filed them.

Albumin (Bos taurus), sequence (P02769 whole entry, looked up): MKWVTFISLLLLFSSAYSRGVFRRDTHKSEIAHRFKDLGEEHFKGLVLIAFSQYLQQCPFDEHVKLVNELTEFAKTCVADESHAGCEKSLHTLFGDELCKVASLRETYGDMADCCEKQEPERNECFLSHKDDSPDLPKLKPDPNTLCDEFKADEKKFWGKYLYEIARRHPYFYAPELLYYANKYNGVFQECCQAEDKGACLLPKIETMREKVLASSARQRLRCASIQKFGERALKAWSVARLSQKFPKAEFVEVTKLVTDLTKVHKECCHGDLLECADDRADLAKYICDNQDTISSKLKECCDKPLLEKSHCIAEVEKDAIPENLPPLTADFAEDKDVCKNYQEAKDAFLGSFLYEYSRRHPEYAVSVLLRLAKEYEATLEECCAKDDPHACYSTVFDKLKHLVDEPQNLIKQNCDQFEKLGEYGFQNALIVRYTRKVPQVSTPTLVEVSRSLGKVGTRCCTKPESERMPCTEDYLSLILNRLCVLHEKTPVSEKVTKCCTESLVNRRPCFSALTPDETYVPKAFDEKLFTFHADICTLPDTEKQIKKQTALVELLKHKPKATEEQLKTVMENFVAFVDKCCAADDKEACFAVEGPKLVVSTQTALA
Luciferin 4-monooxygenase (Photinus pyralis), sequence (P08659 whole entry, looked up): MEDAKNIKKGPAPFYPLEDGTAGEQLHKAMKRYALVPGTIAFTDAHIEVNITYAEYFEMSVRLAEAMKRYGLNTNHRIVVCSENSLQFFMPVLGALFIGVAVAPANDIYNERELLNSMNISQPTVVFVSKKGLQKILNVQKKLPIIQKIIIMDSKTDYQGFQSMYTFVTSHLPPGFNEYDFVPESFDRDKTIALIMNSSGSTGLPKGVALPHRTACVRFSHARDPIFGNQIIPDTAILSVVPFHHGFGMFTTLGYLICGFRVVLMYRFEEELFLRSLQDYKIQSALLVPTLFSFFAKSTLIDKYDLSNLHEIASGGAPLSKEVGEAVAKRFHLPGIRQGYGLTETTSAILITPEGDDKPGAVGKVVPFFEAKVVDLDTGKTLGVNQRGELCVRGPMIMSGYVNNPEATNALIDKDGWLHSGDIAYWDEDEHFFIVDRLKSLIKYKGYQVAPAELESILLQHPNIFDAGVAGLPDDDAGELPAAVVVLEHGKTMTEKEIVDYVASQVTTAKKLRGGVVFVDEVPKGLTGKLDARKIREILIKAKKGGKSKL
Follistatin (Homo sapiens), sequence (P19883 whole entry, looked up): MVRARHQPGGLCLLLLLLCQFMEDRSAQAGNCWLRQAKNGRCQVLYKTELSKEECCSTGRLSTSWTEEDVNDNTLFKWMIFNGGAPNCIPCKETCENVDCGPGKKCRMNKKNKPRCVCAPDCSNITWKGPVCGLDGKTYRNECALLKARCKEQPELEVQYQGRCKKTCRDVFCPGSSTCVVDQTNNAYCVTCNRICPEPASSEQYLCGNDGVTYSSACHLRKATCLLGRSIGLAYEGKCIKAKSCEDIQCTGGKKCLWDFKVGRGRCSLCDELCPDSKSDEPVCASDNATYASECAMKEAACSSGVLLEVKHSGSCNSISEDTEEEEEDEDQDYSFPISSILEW
Fibroblast growth factor 2 (Homo sapiens), sequence (P09038 whole entry, looked up): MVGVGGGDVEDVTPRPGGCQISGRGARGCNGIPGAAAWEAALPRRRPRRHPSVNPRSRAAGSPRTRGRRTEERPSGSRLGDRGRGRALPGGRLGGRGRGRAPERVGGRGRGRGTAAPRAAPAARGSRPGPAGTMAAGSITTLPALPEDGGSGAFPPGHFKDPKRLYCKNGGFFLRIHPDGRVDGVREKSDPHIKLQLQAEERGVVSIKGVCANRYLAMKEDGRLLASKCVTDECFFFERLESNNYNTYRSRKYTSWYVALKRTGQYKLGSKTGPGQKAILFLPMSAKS
Focal adhesion kinase 1 (Homo sapiens), sequence (Q05397 whole entry, looked up): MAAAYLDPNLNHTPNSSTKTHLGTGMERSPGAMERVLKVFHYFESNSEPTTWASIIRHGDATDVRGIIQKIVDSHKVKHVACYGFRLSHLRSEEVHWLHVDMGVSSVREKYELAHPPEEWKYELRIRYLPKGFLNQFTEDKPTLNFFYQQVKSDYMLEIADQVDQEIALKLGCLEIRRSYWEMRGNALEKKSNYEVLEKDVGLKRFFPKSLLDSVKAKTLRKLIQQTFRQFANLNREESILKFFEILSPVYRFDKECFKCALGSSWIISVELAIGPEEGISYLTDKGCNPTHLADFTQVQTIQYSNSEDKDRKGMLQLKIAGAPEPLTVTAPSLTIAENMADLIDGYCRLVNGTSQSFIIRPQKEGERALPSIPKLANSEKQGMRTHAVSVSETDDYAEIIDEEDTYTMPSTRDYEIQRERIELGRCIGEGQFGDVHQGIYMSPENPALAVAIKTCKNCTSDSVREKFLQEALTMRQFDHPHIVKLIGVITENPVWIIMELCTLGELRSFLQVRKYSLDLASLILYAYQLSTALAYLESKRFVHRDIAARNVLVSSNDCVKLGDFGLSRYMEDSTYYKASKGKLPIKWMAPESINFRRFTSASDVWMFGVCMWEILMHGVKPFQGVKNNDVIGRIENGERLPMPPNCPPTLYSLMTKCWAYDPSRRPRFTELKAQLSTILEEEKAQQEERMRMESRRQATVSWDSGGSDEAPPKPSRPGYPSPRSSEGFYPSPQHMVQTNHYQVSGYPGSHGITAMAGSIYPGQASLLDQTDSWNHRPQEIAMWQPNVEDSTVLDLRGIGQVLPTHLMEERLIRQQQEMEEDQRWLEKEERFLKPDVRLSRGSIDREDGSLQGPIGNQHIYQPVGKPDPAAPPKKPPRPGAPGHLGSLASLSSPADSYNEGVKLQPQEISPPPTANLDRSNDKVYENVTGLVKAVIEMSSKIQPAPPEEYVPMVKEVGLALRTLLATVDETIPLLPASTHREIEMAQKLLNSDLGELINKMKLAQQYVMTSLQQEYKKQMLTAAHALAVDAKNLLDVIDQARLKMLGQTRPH
Concanavalin-A (Canavalia ensiformis), sequence (P02866 whole entry, looked up): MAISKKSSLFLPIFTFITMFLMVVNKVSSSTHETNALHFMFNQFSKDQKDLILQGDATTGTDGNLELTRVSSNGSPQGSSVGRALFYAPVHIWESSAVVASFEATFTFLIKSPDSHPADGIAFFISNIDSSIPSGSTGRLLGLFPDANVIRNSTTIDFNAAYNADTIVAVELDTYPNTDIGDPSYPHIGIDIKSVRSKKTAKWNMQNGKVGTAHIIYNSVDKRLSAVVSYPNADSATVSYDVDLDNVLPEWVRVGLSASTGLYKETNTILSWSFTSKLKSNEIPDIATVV

As to `CC(C)NC(=O)[C@@H]1c2ccccc2C(=O)N(Cc2ccccc2)[C@H]1c1ccc(CO)cc1`, the composite z-score is -0.113 in [1]; 0.0237 in assay [3]; -0.0638 in assay [4]; 0.706 in assay [5]; 2.01 in assay [6]; 0.821 in assay [7]. Also, the composite z-score in [8] is -0.598; in assay [9], -1.38; in assay [10], -0.717; in assay [11], 0.166; in [12] it was 0.482; in [13], 0.512. In addition, the composite z-score in assay [14] was -0.367; in [15], -0.797; in [16] it was 0.394; in assay [18], -1.54; in assay [19], 0.826. Besides, the composite Z-score in [2] is 0.601 (inactive). In addition, the z-score is 0.484 in [17] and 0.413 (inactive) in assay [20].

`COc1ccc([Si](C)(C)[C@H]2[C@H](CCn3cc(CCO)nn3)O[C@@]3(C(=O)N(Cc4ccc(N5CCOC5=O)cc4)c4ccccc43)[C@@H]2C)cc1`: the composite z-score in assay [1] was 0.535; in assay [3] it was -0.0126; in [4], -0.112; in [5], 0.458; in assay [6], 1.94; in assay [7], 0.622. Besides, the composite z-score in assay [8] came to 1.23; in [9], 0.21; in assay [10] it was 0.702; in [11] it was 1.88; in assay [12], 1.16; in assay [13] it was 0.105. Further, the composite z-score turned out to be 0.505 in [14]; 0.308 in [15]; 0.308 in assay [16]; 0.419 in assay [18]; 0.829 in [19]. Besides, the composite Z-score in assay [2] was 0.533 (inactive). Besides, the z-score in assay [17] is 1.26; in assay [20], -0.648 (inactive).

On to `Cc1cc(C)cc(N2C(=O)CS(=O)(=O)C2c2cccc([N+](=O)[O-])c2)c1` (stereo not given), for which the composite z-score in [1] turned out to be 0.785; in assay [3], 0.799; in assay [4], 0.189; in assay [5], 0.547; in assay [6] it was 1.73; in [7], 1.36. In addition, the composite z-score in assay [8] came to 0.828; in [9] it was 0.433; in assay [10], 0.989; in assay [11], 1.11; in assay [12] it was 0.632; in assay [13] it was 0.894. Moreover, the composite z-score amounted to 0.829 in assay [14]; 0.508 in [15]; 0.126 in assay [16]; 0.874 in [18]; 0.841 in assay [19]. In assay [2], the composite Z-score was 1.97 (inactive). Moreover, the values for the z-score in assay [17] and in assay [20] were 0.382 and -0.273 (inactive), respectively.

Consider `CCOC(=O)C1=CCC(c2ccc([N+](=O)[O-])cc2)N(S(=O)(=O)c2ccc(C)cc2)C1` (stereo not given), for which the composite z-score in assay [1] was 0.261; in assay [3] it was 0.0351; in [4], -0.0439; in [5], 0.408; in assay [6], 1.12; in assay [7] it was 0.279. Moreover, the composite z-score is 0.377 in assay [8]; -0.0439 in [9]; 0.666 in [10]; 0.711 in [11]; 0.915 in assay [12]; 0.801 in [13]. Besides, the composite z-score is -0.0411 in assay [14]; 0.261 in assay [15]; -0.277 in [16]; -0.023 in [18]; 0.44 in assay [19]. In addition, the composite Z-score in assay [2] is 0.448 (inactive). Besides, the results for the z-score in assay [17] and in assay [20] were 1.15 and 1.95 (inactive), respectively.

Regarding `CO[C@H]1O[C@H](CO)[C@@H](OC(=O)Nc2ccc3c(c2)OCO3)[C@H](OC(=O)Nc2ccccc2)[C@H]1OC(=O)Nc1ccccc1`, the composite z-score in assay [1] was -0.21; in assay [3] it was 0.0773; in assay [4], -0.102; in [5], 0.406; in [6] it was 2.04; in assay [7], 0.637. Further, the composite z-score turned out to be 1.19 in [8]; 0.261 in assay [9]; 0.143 in assay [10]; 1.77 in assay [11]; 1.28 in assay [12]; 0.927 in assay [13]. The composite z-score was found to be 0.995 in [14]; 1.32 in assay [15]; 0.924 in assay [16]; 1.29 in assay [18]; 0.928 in [19]. In addition, the composite Z-score in [2] is 0.118 (inactive). For the same compound, the values for the z-score in assay [17] and in [20] were -0.925 and -0.546 (inactive), respectively.

`CC(C)N1CC=CC23O[C@@H]4C=CCOC(=O)[C@@H]4[C@H]2C(=O)N(CCO)[C@@H]3C1=O` (stereo not given in full): the composite z-score is -0.0355 in assay [1]; -0.299 in assay [3]; -0.14 in assay [4]; 0.9 in assay [5]; 1.29 in [6]; -0.252 in [7]. The composite z-score is 0.557 in assay [8]; -1.59 in assay [9]; -0.329 in assay [10]; 0.386 in [11]; -0.586 in [12]; -0.346 in assay [13]. For the same compound, the composite z-score was -0.766 in assay [14]; -0.22 in [15]; -1.33 in assay [16]; 0.103 in [18]; -0.249 in assay [19]. The composite Z-score in assay [2] was 0.604 (inactive). Besides, the z-score in assay [17] is -0.346; in [20], -0.0322 (inactive).

These data come from PubChem BioAssay.
